PubChem BioAssay AID686979 (National Center for Advancing Translational Sciences (NCATS), 2013)
The campaign covered roughly 420,000 compounds. About 50,000 (12%) were called active. About 26% were inconclusive and are not listed. The sample holds actives, similar compounds and a random draw of the others, so the mix is not that of the screen. A number with no mark means an inactive call. Calls follow the shape of the dose curve; as a rule, active = well fitted inhibition curve with a large enough effect; inconclusive = small, poorly fitted or top-dose-only effect; inactive = flat fitted curve, though single readings scatter.

Experiment: qHTS for Inhibitors of human tyrosyl-DNA phosphodiesterase 1 (TDP1): qHTS in cells in presence of CPT; also: nearly all actives have a fitted effect of over 55% in size
Conditions: chicken DT40 Tdp1-/-;hTDP1 cells + 20 nM CPT, ATP luminescence, 48 h; series mostly up to 46.2 µM; activity change, negative = growth inhibition: at the top concentration
Summary of the method: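 Chicken DT40 Tdp1-/- cells stably complemented with human TDP1 were seeded at 400 cells/well in medium containing 20 nM camptothecin, exposed to pin-transferred compounds, and grown at 37 °C for at least 48 hr. Viability was read as ATP luminescence.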
% is scaled to controls: 0 for no effect and ±100 for the full control effect; potency is read from the fitted curve at half-maximal effect.

Structure (SMILES) | activity change, negative = growth inhibition [%] | Potency
CC(C)(C)c1ccc(C(=O)NCC(c2ccc(Cl)cc2)N2CCOCC2)cc1 (configuration not stated) | – | 23.1 µM (active)
CNC(=O)C1CN(C(=O)c2cccc(S(=O)(=O)N3CCc4ccccc43)c2)c2ccccc2O1 (configuration not stated) | – | 7.31 µM (active)
COc1cccc(NC(=S)N(Cc2ccc(C)cc2)Cc2ccccn2)c1 | -11.2 | –
O=C(O)/C=C/C(=O)Nc1ccc(F)cc1F | 13.5 | –
FC(F)(F)c1ccc2c3n(nc2c1)CCN=C3c1ccc(Cl)cc1 | -26.9 | –
C/C(=N/NC(=O)c1ccncc1)c1ccc2c(c1)OCO2 | 1.21 | –
O=C(NCCCN1CCOCC1)c1ccc(N2CCCC2)c([N+](=O)[O-])c1 | 13.4 | –
CCOc1ccc(CN2CCCN(C)CC2)cc1 | -17.7 | –
CCOC(=O)Nc1sc(C(=O)N(C)C)c(C)c1C(=O)OCC | -13.3 | –
CS(=O)(=O)N1CCN(CC(=O)NC2CCCC2)CC1 | 3.9 | –
O=C(NCc1nnc(SCC(=O)N2CCCCCC2)o1)c1ccc(F)cc1 | 3.58 | –
Cc1ccc2nc(-c3ccc(C)c(NC(=O)Cc4ccccc4)c3)oc2c1 | -0.609 | –
NC(=O)C1CCN(C(=O)c2ccc(F)c(S(=O)(=O)N3CCOCC3)c2)CC1 | 8.19 | –
CCc1nc2ccc(C(=O)N(C)CCN(C)C)cn2c1N(CC)CCOC | 5.06 | –
COc1ccc(-c2nc3n(c(=O)c2C#N)CCS3)c(OC)c1 | 1.35 | –
CC(C)(C)C(=O)CSc1nc2ccccc2o1 | 10.3 | –
COc1ccc(C(=O)NC(=S)N2CCCCC2c2cccnc2)cc1OC (configuration not stated) | -18.3 | –
COc1cc(CC(=O)N2CCC(n3nccc3NC(=O)C3CC3)CC2)cc(OC)c1OC | -0.897 | –
CCS(=O)(=O)Nc1cc(C(=O)OC)ccc1C(=O)OC | -16.4 | –
O=C1N(Cc2ccc3c(c2)OCO3)c2ccccc2C1(O)c1c[nH]c2ccccc12 (configuration not stated) | – | 18.4 µM (active)
Cc1nn(-c2ccccc2)nc1C(=O)OCC(=O)N1CCCCC1C (configuration not stated) | -1.38 | –
COc1cccc(N2C(=O)CC(N3CCc4ccccc4C3)C2=O)c1 (configuration not stated) | – | inactive

Structure (SMILES) | activity change, negative = growth inhibition [%] | Potency
CCn1c(C)c(C)c2cc(C(=O)NCCc3cc(OC)ccc3OC)ccc21 | – | 20.6 µM (active)
CCOC(=O)C1CCN(C(=O)Cn2nc(C)c3c(C)n(-c4ccccc4)nc3c2=O)CC1 | -18 | –
Cc1noc(C)c1-c1nc(CSc2ccc(Cl)cc2)no1 | 8.49 | –
O=C(COC(=O)c1cnccn1)Nc1ccc(Cl)cc1C(F)(F)F | -2.73 | –
CCn1c(C)cc(=O)cc1-c1ccc(Cl)cc1 | 2.93 | –
O=CN1CCN(C(=O)c2ccc(Br)o2)CC1 | -0.819 | –
O=C1CCCC(O)=C1N=Nc1ccc2ncsc2c1 | 4.68 | –
CCCCNC(=O)C(C)N(CCN(C)C)C(=O)CCCN1C(=O)NC(c2ccc(Cl)cc2)C(C(=O)OCc2ccccc2)=C1C (configuration not stated) | – | 20.6 µM (active)
Clc1ccc(-c2nc3ccccn3c2CN2CCSCC2)cc1 | – | 29.1 µM (active)
CC(=O)Nc1ccc(/C=N/Nc2ccc(C(=O)c3c(C)cc4ccccn34)cc2[N+](=O)[O-])cc1 | – | 18.4 µM (active)
Cc1ccc(NC(=O)C2(N3CCC3=O)CCCCC2)cc1 | 2.09 | –
COc1cc(C)ccc1OCC(=O)OCC(=O)c1ccc[nH]1 | 11.1 | –
Cc1sc2nc(-c3ccccc3F)oc(=O)c2c1C | 3.71 | –
Cn1c(C(=O)N2CCC(C(=O)N3CCN(c4ccccc4)CC3)CC2)cc2sccc21 | – | 13 µM (active)
COc1ccc(OC)c(NC(=O)Cc2cccs2)c1 | -28.1 | –
O=C(CN1C(=O)CSC1=O)N1CCCC(Nc2ccc(F)cc2)C1 (configuration not stated) | 0.241 | –
Cc1ccc(S(=O)(=O)N2CCCCC2)cc1NC(=O)CCNC(=O)c1ccccc1 | -16.1 | –
Cc1ccc(NC(=O)c2ccco2)cc1 | 16.3 | –
O=C(CSc1ccc(-c2cccs2)nn1)Nc1ccccc1F | -10.7 | –
O=c1c(-c2ccc(Cl)cc2)[n+]([O-])c2ccccc2n1OCc1nc2ccccc2[nH]1 | 17.6 | –
COCCNC(=O)CSc1nc2sccc2c(=O)n1-c1ccccc1 | -4.25 | –
COc1cc(C(=O)OCc2cc(=O)n3ccsc3n2)ccc1OC(C)C | – | 23.1 µM (active)

Structure (SMILES) | activity change, negative = growth inhibition [%] | Potency
O=C(COc1ccc(/C=N/NS(=O)(=O)c2ccccc2)cc1)NCCc1ccccc1 | -22.2 | –
O=C(COc1ccccc1)OCc1cc(=O)n2nc(-c3cccs3)sc2n1 | -2.16 | –
COc1ccc(CC2c3cc(OC)c(OC)cc3CC[N+]2(C)CCC(=O)OCCCCCOC(=O)CC[N+]2(C)CCc3cc(OC)c(OC)cc3C2Cc2ccc(OC)c(OC)c2)cc1OC (configuration not stated) | – | 16.4 µM (active)
Cc1ccc(N2C(=O)C(CC(=O)Nc3cccc(F)c3)N(CCc3ccncc3)C2=O)cc1 (configuration not stated) | -13.6 | –
Cc1cc(S(=O)(=O)NCC(C)C)ccc1OCC(=O)NC1CC1 | -1.97 | –
CC(C)c1cc(C(=O)N/N=C/C(Br)=C/c2ccccc2)n[nH]1 | – | 2.31 µM (active)
CC(=O)c1cccc(NC(=O)CN2C(=O)c3cccnc3Oc3ccc(Cl)cc32)c1 | – | 18.4 µM (active)
CC1(C)CN(c2ccc(-c3ccnc4ncnn34)cc2)C1=O | -8.25 | –
CCN(CCN(C)C)C(=O)c1ccc2nc(C)c(N(C)C(=O)CCc3ccccc3)n2c1 | 13.7 | –
Cc1ccc(C)c(S(=O)(=O)N2CCN(C(=O)Nc3ccccc3)CC2)c1 | 1.6 | –
COc1ccc(CCNC(=O)CSc2nnc3ccc(-c4ccncc4)nn23)cc1 | -27.7 | –
CCOC(=O)/C(C#N)=C/c1cn(CCC(=O)O)nc1-c1ccc(Br)cc1 | -3.43 | –
O=C(O)C(=Cc1ccccc1[N+](=O)[O-])c1ccccc1 | -1.61 | –
Cc1c(Cl)cccc1NC(=S)NCC(O)c1ccccc1 (configuration not stated) | 4.14 | –
CCC(=O)N1CCc2cc(S(=O)(=O)NCCC(=O)Nc3cccc(C)c3C)ccc21 | -22.6 | –
Cc1coc(C)c1C(=O)CC1(O)C(=O)N(C)c2ccc(Cl)cc21 (configuration not stated) | 3.38 | –
COc1ccc(C(CNC(=O)c2cc3c(s2)CCCC3)N2CCOCC2)cc1 (configuration not stated) | -14.5 | –
COc1cc(C2/C(=C(\O)c3ccc4c(c3)CC(C)O4)C(=O)C(=O)N2c2nnc(C)s2)cc(OC)c1OC (configuration not stated) | -25.2 | –
Cn1c(=O)c2c(SCC(=O)NCC3CCCO3)nc(-c3ccccc3F)nc2n(C)c1=O (configuration not stated) | -2.94 | –
O=C(Cn1cnc2cc([N+](=O)[O-])ccc2c1=O)NC(=O)NCc1ccccc1 | -1.91 | –
O=Cc1c(Cl)cccc1Cl | 11.4 | –
CCOC(=O)CN1C(=O)C(=O)c2cc(C)ccc21 | – | 8.2 µM (active)

Structure (SMILES) | activity change, negative = growth inhibition [%] | Potency
O=[N+]([O-])c1ccc(CN2CC(N3CCC(c4ccccc4)CC3)CS2(=O)=O)cc1 (configuration not stated) | – | 18.4 µM (active)
COCCCN1C(=O)c2ccc(C(=O)OCC(=O)NCc3ccccc3OC)cc2C1=O | 1.23 | –
O=C(CSc1nc2ccc([N+](=O)[O-])cc2[nH]1)c1ccc(Cl)cc1 | -27 | –
CCN(C(=O)COC(=O)c1ccccc1O)c1cccc2ccccc12 | 0.154 | –
Cc1ccc(S(=O)(=O)N(C)c2ccc(OCC(=O)OCc3ccc(C#N)cc3)cc2)cc1 | 8.89 | –
CCOC(=O)N1CCN(S(=O)(=O)c2ccc(Br)cc2)CC1 | 1.25 | –
CC(Nc1ccc([N+](=O)[O-])cc1[N+](=O)[O-])c1ccccc1 (configuration not stated) | 3.71 | –
COc1ccc(CNc2c(CO)cnc3c2cnn3C)cc1 | – | 8.2 µM (active)
NC(=O)C1CCN(C(=O)c2ccc(C(F)(F)F)cc2)CC1 | 3.63 | –
Cc1cc(C)c(C)c(S(=O)(=O)N[C@@H](C)C(=O)OC(C)C(=O)NC(N)=O)c1C (some centres not stated) | 1.29 | –
CCOC(=O)c1cnc(SC)nc1Sc1ccc(Cl)cc1Cl | -26.7 | –
CCCn1c(SCC(=O)c2ccc3c(c2)OCCO3)nnc1C(C)C | – | 23.1 µM (active)
CCCCCCNCCn1cnc2c(N)ncnc21 | 4.28 | –
Cc1cccc(OCC(=O)Nc2ccc(C(=O)O)cc2NC(=O)COc2cccc(C)c2)c1 | -8.69 | –
O=C(/C=C/c1cccc([N+](=O)[O-])c1)NCCSCc1ccco1 | -16.6 | –
O=C(CN1CCC(O)(c2ccccc2)CC1)Nc1ccc2c(c1)OCCO2 | -0.373 | –
CCCOc1ccc(C(=O)NCCc2ccccc2)cc1 | -25.3 | –
COc1ccc(Cl)cc1S(=O)(=O)N1CCN(CC(=O)C(C)(C)C)CC1 | -24.2 | –
COc1cc(OC)c2ccc(=O)oc2c1C(CCN1CCN(c2ccccc2)CC1)c1ccc2c(c1)OCO2 (configuration not stated) | – | 23.1 µM (active)
Cc1cc(=O)cc(C)n1-c1ccc(Cl)c(Cl)c1 | 0.528 | –
C=C(C)COc1ccc(-c2n[nH]c(C)c2-c2ccccc2)c(O)c1 | – | 14.6 µM (active)
COc1ccc(C(=O)Nc2onc3c2CCCC3)cc1 | -28.1 | –

Structure (SMILES) | activity change, negative = growth inhibition [%] | Potency
Cc1cc(F)ccc1S(=O)(=O)Nc1ncnc2scc(-c3ccc(F)cc3)c12 | 19.5 | –
CCCCN(CC)C(=O)c1ccccc1Oc1ccccc1 | – | 20.6 µM (active)
Cc1ccc(S(=O)(=O)Nc2ccc3c(c2)C(=O)N([C@H](C)CO)C[C@@H](C)[C@@H](CN(C)C(=O)Nc2cccc4ccccc24)O3)cc1 | – | 20.6 µM (active)
Cc1c(CN2CCCC(C(=O)c3cccc(Cl)c3)C2)c(=O)n(-c2ccccc2)n1C (configuration not stated) | -1.58 | –
CCCOC(=O)c1cc2ccccc2oc1=O | -2.05 | –
CCCCc1ccc(S(=O)(=O)NC(=O)C2(C)CCN2C(=O)c2c(C)noc2C)cc1 (configuration not stated) | -16.1 | –
COc1ccc2c(c1)C(c1cccs1)=NNC(c1cccnc1)=N2 | -2.75 | –
Cc1ccc2oc(=O)ccc2c1 | 13.3 | –
CCc1c(C)nc(N2CCN(Cc3ccccc3)CC2)[nH]c1=O | -24.7 | –
COc1ccccc1CNCc1ccc(C(=O)O)s1 | -5.35 | –
Cn1c(=O)[nH]c(=O)c2c1nc(NCCc1ccccc1)n2Cc1ccc(F)cc1 | – | 23.1 µM (active)
O=C(CSC(=S)N1CCOCC1)c1cc(Br)cc(Br)c1O | 4.78 | –
CC(C)C12CN3CC(C(C)C)(CN(C1)C3c1ccc(OCc3ccccc3)cc1)C2=O (configuration not stated) | 0.582 | –
c1ccc(-c2ccc3c(c2)NC(C2Nc4cc(-c5ccccc5)ccc4O2)O3)cc1 (configuration not stated) | -2.09 | –
COCCCN1C(=O)C(=O)/C(=C(/O)c2ccc(S(=O)(=O)N3CCOCC3)cc2)C1c1ccc(F)cc1 (configuration not stated) | -34 | –
Cc1ccc(Cl)cc1N1CCN(C(=O)c2cn(C)c3ccc(S(=O)(=O)N(C)C4CCCCC4)cc3c2=O)CC1 | -28.2 | –
Cc1cc(C)c(C#N)c(SCC(=O)N(CC(C)C)C2CCS(=O)(=O)C2)n1 (configuration not stated) | 2.6 | –
CC(=O)N/C(=C/c1ccc(OC(F)F)cc1)C(=O)O | 6.08 | –
c1ccc(CCc2ccccn2)cc1 | -4.92 | –
